# High-throughput results deposited in PubChem by National Center for Advancing Translational Sciences (NCATS).
# RORgamma inh = inhibitors of mouse ROR gamma transcriptional activity; 310,000 compounds, 5.4% hits; Potency, µM (series often up to 53.6 µM), without a hit: top-dose activity change, negative = inhibition, usual class: inhibitors; Drosophila S2 Gal4-RORgamma UAS-luciferase reporter, 20 h; AID 2551; P51450; also: nearly all actives have a fitted effect of over 60% in size
# Target sequence (P51450 whole entry, looked up, the tested form may be a part): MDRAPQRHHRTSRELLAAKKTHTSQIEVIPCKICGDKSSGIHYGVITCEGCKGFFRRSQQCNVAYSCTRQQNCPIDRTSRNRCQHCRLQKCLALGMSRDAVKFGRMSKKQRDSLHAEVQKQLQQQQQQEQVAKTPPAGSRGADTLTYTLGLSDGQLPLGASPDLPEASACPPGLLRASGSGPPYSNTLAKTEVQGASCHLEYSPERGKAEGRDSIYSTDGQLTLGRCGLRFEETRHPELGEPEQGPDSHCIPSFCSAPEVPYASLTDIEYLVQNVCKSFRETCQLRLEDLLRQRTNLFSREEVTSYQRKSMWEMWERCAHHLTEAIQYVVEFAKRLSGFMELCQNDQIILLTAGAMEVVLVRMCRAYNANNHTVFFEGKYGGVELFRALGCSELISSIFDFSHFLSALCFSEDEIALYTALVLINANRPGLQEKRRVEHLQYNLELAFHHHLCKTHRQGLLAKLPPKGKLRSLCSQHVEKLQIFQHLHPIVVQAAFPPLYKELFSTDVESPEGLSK
#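 Drosophila Schneider cells stably carrying a metallothionein-driven Gal4 DBD–ROR gamma fusion and a UAS-Photinus luciferase reporter were exposed to compound for 1 hr, then induced with copper sulfate (700 uM final) for 20 hr at ambient temperature before luminescence reading.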
# Gal4-VP16 FLuc = Gal4-VP16 reporter inhibition counter-screen; AID 2546; 310,000 compounds, 3.5% hits; Potency, µM (titrated, usually from 53.6 µM), without a hit: at the top dose activity, negative = inhibition, most hits filed as inhibitors; Drosophila S2 Gal4-VP16 UAS-luciferase, luminescence, 20 h;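 also: Gal4-VP16 expression switched on by copper sulfate through the metallothionein promoter; nearly all actives have a fitted effect of over 50% in size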
# KinaseGlo FLuc = blocks Kinase-Glo luciferase, a counter-screen artifact; AID 1379; 200,000 compounds, 0.28% hits; Kinase-Glo luciferase, ATP luminescence, 8 min; Q27757; Potency, µM (series often up to 38.3 µM), without a hit: at the highest dose activity change, negative = inhibition, hits mostly inhibitors; also: nearly all actives have a fitted effect of over 60% in size
#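 Inhibition of Kinase-Glo luciferase light generation was assessed at 10 uM ATP in pH 7.2 imidazole buffer, with luminescence measured after eight minutes at ambient temperature.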
# An asterisk follows results filed as active; ? = inconclusive; / = not tested or not shown; [ ] = dose if it differs, or a comment. Most compounds without a hit are left out; they make up all but 6.4% or so of the library. Calls follow the shape of the dose curve; as a rule, active = well fitted curve in the direction sought with a large enough effect; inconclusive = small, poorly fitted or top-dose-only effect, or another doubt; inactive = no such curve, though single readings can be large; an effect the other way counts as inactive or inconclusive. % is scaled to controls: 0 for no effect and ±100 for the full control effect; potency is read from the fitted curve at half-maximal effect.
SMILES,RORgamma inh,Gal4-VP16 FLuc,KinaseGlo FLuc
c1ccc(Nc2ncnc3[nH]ncc23)cc1,7%,-4%,/
CC(=O)Nc1ccc(NC(=O)CCCc2ccccc2)cc1,0%,-4%,/
O=C(NN=C1CCCCCC1)c1cc(-c2ccccc2)nc2ccccc12,?,12%,-3%
CC1CCN(C(=S)NC(=O)c2ccccc2)CC1,2.8µM*,4.5µM*,4%
O=C(N/N=C/c1ccco1)c1cc(-c2ccc(Cl)s2)[nH]n1,7%,0%,2%
Cc1cc(C(=O)CSc2nc3ccccc3[nH]2)c(C)n1Cc1ccco1,?,16µM*,-1%
O=C(NC(=S)NC(CO)Cc1ccccc1)c1ccc(F)cc1 (stereo unspecified),11µM*,?,/
COc1ccc(-c2cn(-c3ccc(C)c(C)c3)c(=S)[nH]2)cc1OC,?,13µM*,/
O=C(c1ccc([N+](=O)[O-])s1)N1CCN(c2ccccn2)CC1,-26%,-5%,/
COc1ccc(C2(C(=O)Nc3ccc(C)cc3)CCOCC2)cc1,16%,-4%,/
c1ccc2c(-c3nnc4n3CCCCC4)cc(-c3ccncc3)nc2c1,-11%,-3%,-4%
Cn1nc(C(F)(F)F)cc1-c1ccc(S(N)(=O)=O)s1,23%,12%,/
CC(=O)c1ccc(NC(=S)NCCc2ccccn2)cc1,?,-23%,0%
Fc1cccc2sc(Nc3nc4cc5c(cc4s3)OCO5)nc12,6.3µM*,7.1µM*,1%
COc1ccc(N=Cc2cc(Cc3ccccc3Cl)cc([N+](=O)[O-])c2O)cc1OC,7%,-16%,-1%
O=C(Nc1ccc2c(c1)OCO2)O[C@@H]1C[C@H]2CCC(=O)N3CC[C@@H](C1)[C@@H]23,-12%,6%,/
COc1cc(Cl)c(C)cc1NC(=O)CSc1sc2c(O)cc(=O)[nH]c2c1C#N,-5%,4%,/
Cc1[nH]n(-c2ccccc2)c(=O)c1/C=N/N(C)c1ccccc1,7.9µM*,?,0%
Cc1ccc(NC(=O)N2N=C(c3ccc(F)cc3)CC2c2ccc(F)cc2)cc1 (stereo unspecified),?,-17%,0%
CCc1nc(SCC(=O)Nc2ccc(OC)cc2[N+](=O)[O-])n[nH]1,35%,1%,/
O=C(COC(=O)C1CCC1)NCc1ccccc1Cl,-5%,-6%,-5%
C=CCOC(/C=C/c1ccccc1)C[Si](C)(C)C (stereo unspecified),12%,7%,/
O=C(c1cccs1)c1ccc(-c2cccs2)s1,-23%,13µM*,7.9µM*
COc1ccc(Cl)cc1NC(=O)NCc1ccco1,31%,4%,/
O=C(NC(=S)Nc1nc(-c2ccc(Cl)cc2)cs1)c1cccs1,0.79µM*,4%,1%
SMILES,RORgamma inh,Gal4-VP16 FLuc,KinaseGlo FLuc
COc1ccc(CN2CCCC(C(=O)Nc3cccc(-n4cccn4)c3)C2)c(F)c1 (stereo unspecified),-9%,1%,/
Cc1ccccc1N/N=C/c1c(C)nc2ccccn12,10µM*,-6%,/
O=C(Nc1ccc(OC(=O)c2ccco2)cc1)c1ccco1,?,-9%,13µM*
COc1cc(-c2oc3cc(O)cc(O)c3c(=O)c2O)ccc1O,3%,-13%,/
CCNC(=S)NNC(=O)C(c1ccccc1)c1ccccc1,3.2µM*,11µM*,-2%
COc1ccc(CNC(=O)CN(Cc2ccco2)C(=O)CNS(=O)(=O)c2ccc(F)cc2)cc1,?,18%,/
O=C(c1ccc(=O)[nH]c1)N1CCN(S(=O)(=O)c2ccc(Cl)cc2)CC1,-11%,-2%,/
CN(/N=C/c1cc(Cl)cc(Cl)c1O)C(=S)NC(C)(C)C,?,16µM*,/
Cc1ccc2nc(NC3=NCN(Cc4ccccc4)CN3)nc(C)c2c1,-12%,-14%,-3%
Cc1cc(OCc2nc3ccccc3s2)ccc1N,-36%,-24%,/
O=C(NNc1nc(-c2ccccc2)cs1)c1cccs1,7.9µM*,?,/
COc1ccc(/C=C/C(=O)NC(=S)NNC(=O)c2cccnc2)cc1,-3%[10 µM],-43%,2%
CCOc1cc(NC(=S)NCC2CCCO2)c(OCC)cc1NC(=O)CC (stereo unspecified),-20%,-7%,2%
C=CCNc1nc(-c2cc3ccccc3o2)cs1,-33%,?,-3%
CC(=O)NC(Cc1c[nH]c2ccccc12)C(=O)NCCc1ccccn1 (stereo unspecified),-41%,-3%,/
CCc1nnc(NC(=O)c2cccc(OC)c2)s1,-38%,1%,-1%
CC1=C(C(=O)OCc2ccccc2)C(c2ccc(Br)cc2)NC(=O)N1CCCC(=O)O (stereo unspecified),?,0%,/
Cc1cc(C)n2nc(C(=O)NCc3ccccc3)cc2n1,13%,-8%,0%
O=NCc1ccc([N+](=O)[O-])o1,6%[10 µM],-13%,/
CC(C)(C)c1ccc(C(=O)c2c[nH]c(C(=O)NCc3ccco3)c2)cc1,?,13µM*,-4%
COc1ccc(CCc2nnc(CCC(=O)NCc3cc(C(C)C)no3)o2)cc1,18%,8%,0%
CC1C(=O)N(C)C(=O)c2nc[nH]c21 (stereo unspecified),/,/,-3%
CCCCCCCCCCCC(=O)c1c(O)cccc1O,4%,7%,3%
COC(=O)c1ccc(COc2ccc3c(c2)CCC3)o1,35%,-5%,/
Cc1cnc(NC(=O)c2cc3c(s2)CCCC3)s1,2µM*,7.1µM*,-14%
SMILES,RORgamma inh,Gal4-VP16 FLuc,KinaseGlo FLuc
CC1=C2C(=COC(C)C2C)C(=O)C(C(=O)O)=C1O (stereo unspecified),-32%,1%,-2%
Cc1ccc(OCc2cc(C(=O)NCCc3cccnc3)no2)cc1C,-4%,7%,/
CC(=O)n1cc(/C=N/NC(=O)c2sc(C)nc2C)c2ccccc21,14µM*,?,-4%
Cc1ccccc1N=C1NC(=O)CS1,19%,1%,14%
O=C(NCC1CCCO1)C1CC(=O)N(c2ccc(Cl)cc2)C1 (stereo unspecified),18%,1%,/
Cn1cc(-c2nc3ccccc3[nH]2)c2ccccc21,1%,-2%,-17%
CCC1CCCCN1C(=S)NC(=O)c1cccc([N+](=O)[O-])c1 (stereo unspecified),0.28µM*,-89%,/
Fc1cc(Cl)ccc1NC(=S)NCCN1CCOCC1,-12%,-17%[10 µM],-2%
CC(C)CNC(=S)NNC(=O)c1ccc2c(c1)OCO2,?,-4%,-2%
CC(=O)Nc1ccc(N=Nc2c(C)[nH]n(C(N)=S)c2=O)cc1,4µM*,0%,1%
CCNC(=S)NNC(=O)Nc1ccccc1,-35%,5%,-3%
Cc1ccccc1Nc1nc(N)c2ccccc2n1,?,?,13µM*
Cc1ccc(NC(=O)c2cc(C)n(-c3cccc(C)c3)c2C)cc1,-39%,-26%,0%
